Laboratory results reported in PubChem BioAssay AID1159580 (chemical genetic matrix, 2015).
Among all 5,500 compounds or so, about 2,000 (36%) were called active. Inconclusive results (about 18%) are left out. No stated cut-off is given here; in the data, active means normalized growth mostly below about 0.91 (no sharp cut-off); inconclusive means no clear call, values can overlap the other calls; inactive means mostly above about 0.92. The list shows a part of the results.

Experiment: chemical genetic growth profiling, strain panel (AID 1159580);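 further: tested at 20 µM; growth read once vehicle control cultures reached saturation at 30 °C; 1 = growth at the plate median or of vehicle wells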
Conditions: growth OD
[1] = S. cerevisiae deletion strains, locus YAL013W, strain DEP1, stronger effect = lower value
[2] = S. cerevisiae deletion strains, locus YBR229C, strain ROT2, stronger effect = lower value
[3] = S. cerevisiae deletion strains, locus YDL101C, strain DUN1, stronger effect = lower value
[4] = S. cerevisiae deletion strains, locus YDR150W, strain NUM1, stronger effect = lower value
[5] = S. cerevisiae deletion strains, locus YEL061C, strain CIN8, stronger effect = lower value
[6] = S. cerevisiae deletion strains, locus YGR078C, strain PAC10, stronger effect = lower value
[7] = S. cerevisiae deletion strains, locus YHR030C, strain SLT2, stronger effect = lower value
[8] = S. cerevisiae deletion strains, locus YHR087W, strain rtc3, stronger effect = lower value
[9] = S. cerevisiae deletion strains, locus YJL187C, strain SWE1, stronger effect = lower value
[10] = S. cerevisiae deletion strains, locus YJR043C, strain POL32, stronger effect = lower value
[11] = S. cerevisiae deletion strains, locus YJR075W, strain HOC1, stronger effect = lower value
[12] = S. cerevisiae deletion strains, locus YLR039C, strain RIC1, stronger effect = lower value
[13] = S. cerevisiae deletion strains, locus YLR058C, strain SHM2 (second series), stronger effect = lower value
[14] = S. cerevisiae deletion strains, locus YLR085C, strain ARP6, stronger effect = lower value
[15] = S. cerevisiae deletion strains, locus YLR262C, strain YPT6, stronger effect = lower value
[16] = S. cerevisiae deletion strains, locus YML094W, strain GIM5, stronger effect = lower value
[17] = S. cerevisiae deletion strains, locus YMR219W, strain ESC1, stronger effect = lower value
[18] = S. cerevisiae deletion strains, locus YMR263W, strain SAP30, stronger effect = lower value
[19] = S. cerevisiae deletion strains, locus YNL153C, strain GIM3, stronger effect = lower value
[20] = S. cerevisiae deletion strains, locus YNL298W, strain CLA4 (second series), stronger effect = lower value
[21] = S. cerevisiae deletion strains, locus YNL322C, strain KRE1, stronger effect = lower value
[22] = S. cerevisiae deletion strains, locus YNR030W, strain Alg12, stronger effect = lower value
[23] = S. cerevisiae deletion strains, locus YPL055C, strain LGE1, stronger effect = lower value
[24] = S. cerevisiae deletion strains, locus YPL241C, strain CIN2, stronger effect = lower value
[25] = S. cerevisiae deletion strains, locus YPR135W, strain CTF4, stronger effect = lower value
[26] = S. cerevisiae deletion strains, locus YAR019C, strain CDC15, stronger effect = lower value
[27] = S. cerevisiae deletion strains, locus YBL105C, strain PKC1, stronger effect = lower value
[28] = S. cerevisiae deletion strains, locus YBR135W, strain CKS1, stronger effect = lower value
[29] = S. cerevisiae deletion strains, locus YBR136W, strain MEC1, stronger effect = lower value
[30] = S. cerevisiae deletion strains, locus YBR160W, strain CDC28, stronger effect = lower value
[31] = S. cerevisiae deletion strains, locus YDL017W, strain CDC7, stronger effect = lower value
[32] = S. cerevisiae deletion strains, locus YDL028C, strain MPS1, stronger effect = lower value
[33] = S. cerevisiae deletion strains, locus YDL108W, strain KIN28, stronger effect = lower value
[34] = S. cerevisiae deletion strains, locus YDL132W, strain cdc53, stronger effect = lower value
[35] = S. cerevisiae deletion strains, locus YDL214C, strain PRR2, stronger effect = lower value
[36] = S. cerevisiae deletion strains, locus YDR052C, strain DBF4, stronger effect = lower value
[37] = S. cerevisiae deletion strains, locus YDR054C, strain cdc34, stronger effect = lower value
[38] = S. cerevisiae deletion strains, locus YDR226W, strain ADK1, stronger effect = lower value
[39] = S. cerevisiae deletion strains, locus YDR477W, strain SNF1, stronger effect = lower value
[40] = S. cerevisiae deletion strains, locus YER123W, strain YCK3, stronger effect = lower value
[41] = S. cerevisiae deletion strains, locus YER133W, strain GLC7, stronger effect = lower value
[42] = S. cerevisiae deletion strains, locus YFL009W, strain cdc4, stronger effect = lower value
[43] = S. cerevisiae deletion strains, locus YFL029C, strain CAK1, stronger effect = lower value
[44] = S. cerevisiae deletion strains, locus YFR003C, strain YPI1, stronger effect = lower value
[45] = S. cerevisiae deletion strains, locus YFR019W, strain FAB1, stronger effect = lower value
[46] = S. cerevisiae deletion strains, locus YFR028C, strain CDC14, stronger effect = lower value
[47] = S. cerevisiae deletion strains, locus YGR040W, strain KSS1, stronger effect = lower value
[48] = S. cerevisiae deletion strains, locus YGR052W, strain FMP48, stronger effect = lower value
[49] = S. cerevisiae deletion strains, locus YGR092W, strain DBF2, stronger effect = lower value
[50] = S. cerevisiae deletion strains, locus YHR079C, strain IRE1, stronger effect = lower value
[51] = S. cerevisiae deletion strains, locus YHR082C, strain KSP1, stronger effect = lower value
[52] = S. cerevisiae deletion strains, locus YHR205W, strain SCH9, stronger effect = lower value
[53] = S. cerevisiae deletion strains, locus YIL147C, strain SLN1, stronger effect = lower value
[54] = S. cerevisiae deletion strains, locus YJL095W, strain BCK1, stronger effect = lower value
[55] = S. cerevisiae deletion strains, locus YJL128C, strain PBS2, stronger effect = lower value
[56] = S. cerevisiae deletion strains, locus YJL157C, strain FAR1, stronger effect = lower value
[57] = S. cerevisiae deletion strains, locus YJR016C, strain ILV3, stronger effect = lower value
[58] = S. cerevisiae deletion strains, locus YJR066W, strain TOR1 (second series), stronger effect = lower value
[59] = S. cerevisiae deletion strains, locus YJR066W, strain TOR1, stronger effect = lower value
[60] = S. cerevisiae deletion strains, locus YKL048C, strain ELM1, stronger effect = lower value
[61] = S. cerevisiae deletion strains, locus YKL067W, strain YNK1, stronger effect = lower value
[62] = S. cerevisiae deletion strains, locus YKL101W, strain HSL1, stronger effect = lower value
[63] = S. cerevisiae deletion strains, locus YKL193C, strain SDS22, stronger effect = lower value
[64] = S. cerevisiae deletion strains, locus YKL203C, strain TOR2, stronger effect = lower value
[65] = S. cerevisiae deletion strains, locus YLR113W, strain HOG1, stronger effect = lower value
[66] = S. cerevisiae deletion strains, locus YLR133W, strain CKI1, stronger effect = lower value
[67] = S. cerevisiae deletion strains, locus YLR403W, strain SFP1, stronger effect = lower value
[68] = S. cerevisiae deletion strains, locus YML070W, strain DAK1, stronger effect = lower value
[69] = S. cerevisiae deletion strains, locus YMR205C, strain PFK2 (second series), stronger effect = lower value
[70] = S. cerevisiae deletion strains, locus YMR277W, strain FCP1, stronger effect = lower value
[71] = S. cerevisiae deletion strains, locus YNL006W, strain LST8, stronger effect = lower value
[72] = S. cerevisiae deletion strains, locus YNL020C, strain ARK1, stronger effect = lower value
[73] = S. cerevisiae deletion strains, locus YNL161W, strain CBK1, stronger effect = lower value
[74] = S. cerevisiae deletion strains, locus YNL183C, strain NPR1, stronger effect = lower value
[75] = S. cerevisiae deletion strains, locus YNL207W, strain RIO2, stronger effect = lower value
[76] = S. cerevisiae deletion strains, locus YNL222W, strain SSU72, stronger effect = lower value
[77] = S. cerevisiae deletion strains, locus YNL307C, strain MCK1 (second series), stronger effect = lower value
[78] = S. cerevisiae deletion strains, locus YOL136C, strain PFK27, stronger effect = lower value
[79] = S. cerevisiae deletion strains, locus YOR061W, strain CKA2, stronger effect = lower value
[80] = S. cerevisiae deletion strains, locus YOR119C, strain RIO1, stronger effect = lower value
[81] = S. cerevisiae deletion strains, locus YOR231W, strain MKK1, stronger effect = lower value
[82] = S. cerevisiae deletion strains, locus YOR329C, strain SCD5, stronger effect = lower value
[83] = S. cerevisiae deletion strains, locus YPL031C, strain PHO85, stronger effect = lower value
[84] = S. cerevisiae deletion strains, locus YPL153C, strain RAD53, stronger effect = lower value
[85] = S. cerevisiae deletion strains, locus YPL204W, strain HRR25, stronger effect = lower value
[86] = S. cerevisiae deletion strains, locus YPL209C, strain IPL1, stronger effect = lower value
[87] = S. cerevisiae deletion strains, locus YPL256C, strain CLN2, stronger effect = lower value
[88] = S. cerevisiae deletion strains, locus YPR025C, strain CCL1, stronger effect = lower value
[89] = S. cerevisiae deletion strains, locus YPR106W, strain ISR1, stronger effect = lower value
[90] = S. cerevisiae deletion strains, locus YPR111W, strain DBF20, stronger effect = lower value
[91] = S. cerevisiae deletion strains, strain NNK1, stronger effect = lower value

Measured: normalized growth

NC(=S)N/N=C\c1cc(F)cc(F)c1
active: [14] 0.34 | S. cerevisiae deletion strains, locus YMR307W, strain GAS1, stronger effect = lower value 0.574 | [20] 0.761
inactive: [1] 0.97 | [2] 1.01 | [3] 1.04 | [4] 0.96 | [5] 0.94 | [6] 0.998 | S. cerevisiae deletion strains, locus YGR229C, strain SMI1, stronger effect = lower value 0.944 | [7] 0.778 | [8] 1.08 | [9] 0.971 | [10] 0.98 | [11] 1.02 | [12] 1.05 | [13] 0.994 | [15] 1.04 | [16] 0.923 | [17] 0.999 | [18] 0.92 | [19] 0.976 | [21] 1.05 | [22] 0.922 | [23] 0.963 | [24] 0.933 | [25] 0.78 | S. cerevisiae strains, strain wild type, stronger effect = lower value 0.923

NC(=S)N/N=C\c1ccc(F)c(Cl)c1
inactive: [2] 0.995 | [3] 0.972 | S. cerevisiae deletion strains, locus YDL134C, strain PPH21, stronger effect = lower value 0.992 | [4] 1 | [6] 0.988 | [8] 1.04 | [9] 0.981 | [10] 0.996 | [11] 1.04 | [12] 0.966 | [13] 0.996 | [15] 1.06 | [17] 0.999 | [18] 0.919 | S. cerevisiae deletion strains, locus YNL128W, strain TEP1, stronger effect = lower value 0.944 | [19] 0.961 | [21] 1.04 | [23] 0.849 | [24] 0.889 | [25] 0.655
active: [1] 0.921 | [5] 0.804 | [7] 0.605 | [14] 0.198 | [16] 0.759 | [20] 0.661 | [22] 0.811

S=C(N/N=C\c1ccc(Cl)cc1)N/N=C\c1ccc(Cl)cc1
inactive: [26] 0.957 | [27] 0.962 | [28] 0.962 | [29] 0.973 | [30] 0.969 | [31] 0.961 | [32] 0.959 | [3] 0.992 | [33] 0.967 | [34] 0.957 | [35] 0.77 | [36] 0.967 | [37] 0.944 | [38] 0.972 | [39] 0.81 | [41] 0.748 | [42] 0.952 | [43] 0.955 | [44] 0.965 | [45] 0.832 | [46] 0.963 | [47] 0.849 | [48] 0.779 | [50] 0.588 | [51] 0.817 | [52] 0.793 | [53] 0.966 | [54] 0.653 | [55] 0.991 | [57] 0.955 | [59] 0.596 | [60] 0.833 | [63] 0.961 | [64] 0.783 | [67] 0.738 | S. cerevisiae deletion strains, locus YMR001C, strain CDC5, stronger effect = lower value 0.965 | [69] 0.746 | [70] 0.953 | [71] 0.96 | [73] 0.963 | [74] 0.81 | [75] 0.955 | [76] 0.961 | S. cerevisiae deletion strains, locus YOL078W, strain AVO1, stronger effect = lower value 0.96 | [78] 0.75 | [80] 0.866 | [81] 0.697 | [82] 0.957 | [83] 0.688 | [85] 0.682 | [86] 0.967 | [88] 0.966 | [89] 0.972 | [90] 0.975 | [91] 0.984 | S. cerevisiae deletion strains, strain TSCII, stronger effect = lower value 0.955
active: [40] 0.477 | [49] 0.284 | [7] 0.64 | [56] 0.582 | [58] 0.448 | [61] 0.645 | [62] 0.714 | [65] 0.66 | [66] 0.693 | [68] 0.663 | [72] 0.576 | [77] 0.469 | [79] 0.618 | [84] 0.654 | [87] 0.686

Cc1cccc(Cl)c1/C=N\NC(N)=S
inactive: [27] 0.911 | [28] 0.904 | [35] 0.867 | [39] 0.765 | [40] 0.873 | [41] 0.805 | [45] 0.957 | [47] 0.8 | [48] 0.818 | [49] 0.79 | [50] 0.94 | [51] 0.893 | [52] 1.02 | [54] 0.934 | [55] 0.973 | [56] 0.855 | [58] 0.837 | [59] 0.755 | [60] 0.88 | [61] 0.886 | [62] 0.919 | [65] 1.04 | [66] 0.886 | [67] 0.756 | [68] 0.932 | [69] 0.886 | [71] 0.953 | [72] 0.904 | [73] 0.924 | [74] 0.77 | [76] 0.931 | [77] 0.797 | [78] 0.948 | [79] 0.864 | [81] 0.949 | [82] 0.927 | [83] 0.824 | [84] 0.868 | [85] 0.877 | [86] 0.912 | [87] 1.03 | [88] 0.914 | [89] 0.927 | [90] 0.919 | [91] 0.932
active: [26] 0.868 | [29] 0.862 | [30] 0.892 | [31] 0.896 | [32] 0.88 | [3] 0.89 | [33] 0.869 | [34] 0.877 | [36] 0.858 | [37] 0.865 | [38] 0.826 | [42] 0.881 | [43] 0.865 | [44] 0.899 | [46] 0.828 | [7] 0.644 | [53] 0.87 | [57] 0.885 | [63] 0.872 | [64] 0.671 | [70] 0.87 | [75] 0.845 | [80] 0.625
